Sampled rows, rich in hits. Any-hit rate of the full collection: about 12%.
Shiga inhibitor – Shiga toxin inhibition | hit rate 9.2% among 290,000 | inhibition, % at 38.7 µM | Vero cells, Shiga toxin protein synthesis inhibition reporter | AID 2315; in the data active = inhibition mostly above about 28%, no sharp cut-off; inactive = mostly below about 43%; also: 0% is about no effect
NS1 function inh – inhibitors of influenza NS1 protein function; Potency, µM (top dose mostly 46.1 µM), for the others: at the highest dose activity, positive = more growth; hit rate 0.4% among 270,000; also: potency is read from the fitted curve at half-maximal effect; actives are rising curves; nearly all actives have a fitted effect of over 50% in size
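OD600 was taken as the measure of yeast growth restored by compound in an NS1-expressing S. cerevisiae strain. Cells had been washed out of glucose medium and diluted 1:100 into galactose -URA medium, pH 6.0.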
SARS PLpro yeast – inhibitors of SARS-CoV papain-like protease in yeast | S. cerevisiae expressing SARS-CoV PLpro, growth rescue | Potency, µM (titrated, usually from 32.9 µM), for the others: at the top dose activity, positive = growth rescue, most hits filed as activators | hit rate 0.19% among 330,000 | AID 485353; also: potency is read from the fitted curve at half-maximal effect; 0% is about no effect; nearly all actives have a fitted effect of over 55% in size
Cycloheximide cs – counter-screen for Shiga toxin inhibitors: cycloheximide protein synthesis inhibition. cell reporter, cycloheximide protein synthesis inhibition counterscreen. max response, %. hit rate 12% among 300,000. AID 2314; in the data active = max response mostly above about 13%, no sharp cut-off; inactive = mostly below about 14%; also: read at 38.3 µM for the half of the compounds with a filed dose; 0% is about no effect
Active calls of the source: *. Unless noted, calls follow the shape of the full dose curve.

`O=C(CS(=O)(=O)Cc1ccccc1)Nc1nc2c(s1)CCCC2` gave Shiga inhibitor 31, NS1 function inh -18%, SARS PLpro yeast 0% and Cycloheximide cs -3.
COc1ccc(C(=O)C2CCCN(C3Cc4ccccc4C3)C2)cc1OC (centres undefined) was read as Shiga inhibitor -6, NS1 function inh 5%, SARS PLpro yeast 1% and Cycloheximide cs 7.
Cc1ccc(S(=O)(=O)N2CCN(C(=O)CN3CCCSc4ccccc43)CC2)cc1 was read as SARS PLpro yeast 1%.
`O=C(Nc1ncc2c(n1)-c1ccccc1CC2)c1ccc(F)cc1` gave Shiga inhibitor -7, NS1 function inh -12%, SARS PLpro yeast -12% and Cycloheximide cs -3.
For CCCCNc1nc(N)nc(-c2cc(Cl)ccc2O)n1 the results were Shiga inhibitor 79*, NS1 function inh 9%, SARS PLpro yeast -69% and Cycloheximide cs 74*.
For COC(=O)n1c(=O)oc2ccccc21 the results were Shiga inhibitor 6, NS1 function inh -4%, SARS PLpro yeast -3% and Cycloheximide cs -3.
Screening COc1ccc(CCC(=O)N2CCN(S(=O)(=O)c3cccs3)CC2)cc1 returned SARS PLpro yeast -3%.
CCC(C)c1ccc2oc(-c3ccc(NC(=O)Cn4cnc5c(=O)n(C)c(=O)n(C)c54)cc3)nc2c1 (centres undefined) was read as Shiga inhibitor 154*, NS1 function inh 6%, SARS PLpro yeast -12% and Cycloheximide cs 58*.
For N/C(=N\OC(=O)COc1ccc(Br)cc1)c1cccnc1 the results were Shiga inhibitor -9, NS1 function inh -12%, SARS PLpro yeast 0% and Cycloheximide cs 15.
`CC(=O)Oc1c(I)cc(I)cc1C(=O)Nc1ccc(Cl)cc1` gave Shiga inhibitor 36, NS1 function inh -77%, SARS PLpro yeast -20% and Cycloheximide cs 24*.
O=C(NCc1ccco1)c1cc2cc(Br)ccc2o1 was read as Shiga inhibitor 87*, NS1 function inh -29%, SARS PLpro yeast -17% and Cycloheximide cs 35*.
CCCCN1C(=O)c2ccc(C(=O)NC3(C)CCS(=O)(=O)C3)cc2C1=O (centres undefined) was read as SARS PLpro yeast 1%.
Screening O=Cc1cn(-c2ccccc2)nc1-c1ccccc1 returned Shiga inhibitor 45*, NS1 function inh -32%, SARS PLpro yeast -5% and Cycloheximide cs 44*.
`Cc1ccc(SCc2nc3ncccn3c2Br)cc1` gave Shiga inhibitor 37, NS1 function inh -4%, SARS PLpro yeast 0% and Cycloheximide cs 28*.
`CC(=O)c1ccc(NC(=O)c2noc(C)c2[N+](=O)[O-])cc1` gave Shiga inhibitor 63*, NS1 function inh 0%, SARS PLpro yeast -3% and Cycloheximide cs 31*.
`COc1ccc(CC(=O)O/N=C(\N)Cc2ccc(OC)cc2)cc1` gave Shiga inhibitor 28, NS1 function inh -12%, SARS PLpro yeast -3% and Cycloheximide cs -3.
`COc1ccc(C(=O)n2nc(-c3ccccc3)nc2SC)cc1` gave Shiga inhibitor 11, NS1 function inh -11%, SARS PLpro yeast 3% and Cycloheximide cs -2.
`CC(=O)c1ccc(Nc2nc(C)nc3c2oc2ccccc23)cc1` gave Shiga inhibitor -2, NS1 function inh 0%, SARS PLpro yeast -6% and Cycloheximide cs 8.
For Cc1ccc2nc(C(=O)N3CCCC(Nc4ccc(F)cc4)C3)cn2c1 (centres undefined) the results were Shiga inhibitor 81*, NS1 function inh 6%, SARS PLpro yeast -4% and Cycloheximide cs 28*.
O=C(Cc1ccc2c(c1)OCCO2)Nc1cc(C(F)(F)F)ccc1N1CCOCC1 was read as SARS PLpro yeast -4%.
For COc1ccc(Cc2nnc(Nc3ccc(Cl)cc3)[nH]c2=O)cc1 the results were Shiga inhibitor 16, NS1 function inh 4%, SARS PLpro yeast -1% and Cycloheximide cs 18*.
Screening CCc1noc(C)c1C(=O)N1CCC(CCC(=O)Nc2cccc(C)c2)CC1 returned Shiga inhibitor 5, NS1 function inh -18%, SARS PLpro yeast -3% and Cycloheximide cs 5.
Screening C/C(=N\Nc1ccccc1)c1cccc(N)c1 returned Shiga inhibitor 40, NS1 function inh 7%, SARS PLpro yeast -7% and Cycloheximide cs 23*.
CC(C)(C)c1ccc(-c2cc(N)n[nH]2)cc1 was read as Shiga inhibitor 25, NS1 function inh inconclusive, SARS PLpro yeast -1% and Cycloheximide cs 13.
For CCc1nonc1NC(=O)c1oc2c(C)c(C)ccc2c1C the results were Shiga inhibitor 3, NS1 function inh -8%, SARS PLpro yeast -3% and Cycloheximide cs 2.
For CC(=O)Nc1ccc2nc(NC(=O)COc3ccccc3C)sc2c1 the results were Shiga inhibitor 35, SARS PLpro yeast 1% and Cycloheximide cs 50*.

Bioassay records deposited in PubChem BioAssay by National Center for Advancing Translational Sciences (NCATS).
